ELG1 DNA repair: inhibitors of ELG1-dependent DNA repair in HEK293T cells. HEK293T ELG1-luciferase reporter, luminescence, 16 h; DNA damage induced by 5-fluorouridine. Potency, µM (series often up to 46.1 µM), for inactives: at the highest dose activity change, negative = inhibition, hits mostly inhibitors. 330,000 compounds, 2.3% hits; also: potency is read from the fitted curve at half-maximal effect; nearly all actives have a fitted effect of over 55% in size
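DMSO vehicle served as the neutral condition. Each well held 2,000 cells given 5-fluorouridine plus compound; after 16 hr at 37 °C/5% CO2, ONE-Glo was added and luciferase measured 30 min later.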
DT40 TDP1 no CPT: qHTS for Inhibitors of human tyrosyl-DNA phosphodiesterase 1 (TDP1): qHTS in cells in absence of CPT; DT40 Tdp1-/- hTDP1 cells, no CPT, ATP luminescence, 48 h; AID 686978, 2013; Potency, µM (top dose mostly 46.2 µM), for the others: top-dose activity change, negative = growth inhibition, actives largely listed as inhibitors; 420,000 compounds, 15% hits; also: potency is read from the fitted curve at half-maximal effect; nearly all actives have a fitted effect of over 55% in size
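Chicken DT40 Tdp1-/- cells stably complemented with human TDP1 were seeded at 400 cells/well with DMSO in place of 20 nM camptothecin. After compound pinning, cells grew at least 48 hr at 37 °C; viability read by CellTiter-Glo luminescence.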
IL1B secr inh: blocks inflammasome-driven IL-1 beta release | activity change, % at 57.5 µM | 360,000 compounds, 4.7% hits | THP-1 LPS/ATP IL-1B secretion, AlphaLISA, 16 h; active compounds read low; in the data active = activity change below about -50%; inconclusive = mostly about -30% to -49%
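Secreted IL-1B measured by AlphaLISA bead assay after 16 h compound exposure of THP-1 cells; compounds (final up to 57.5 uM) added 1 h before LPS (250 ng/mL) and ATP (1.25 mM) stimulation; lower signal means less secretion.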
HT1080 IDH1KD tx: toxicity to HT-1080 IDH1 knockdown cells (counter line); HT-1080 IDH1 knockdown viability, ATP luminescence, 48 h; Potency, µM (doses to about 46.1 µM), without a hit: at the top dose activity, negative = toxicity, hits mostly cytotoxic; 360,000 compounds, 2% hits;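 also: potency is read from the fitted curve at half-maximal effect; 0% = DMSO wells and -100% = cell-free medium wells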
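CellTiter-Glo luminescence after 48 h compound exposure at 37 degrees C of IDH1-knockdown HT-1080 cells in 5% FBS RPMI. %Activity scaled between DMSO wells and cell-free media wells, with curves fitted and assigned curve classes.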
TDP1 cell CPT: DT40-hTDP1 cell growth loss with CPT; chicken DT40 Tdp1-/-;hTDP1 cells + 20 nM CPT, ATP luminescence, 48 h; Potency, µM (titrated, usually from 46.2 µM), inactives show at the top dose activity change, negative = growth inhibition, usual class: inhibitors; 420,000 compounds, 12% hits; AID 686979; also: potency is read from the fitted curve at half-maximal effect; nearly all actives have a fitted effect of over 55% in size
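Chicken DT40 Tdp1-/- cells complemented with human TDP1, 400 cells/well, exposed to compounds plus 20 nM camptothecin for at least 48 h at 37 C; viability read as ATP content by CellTiter-Glo luminescence.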
HT1080NT lethal: kills 2HG-producing HT-1080-NT fibrosarcoma cells; 360,000 compounds, 1.6% hits; Potency, µM (doses to about 46.1 µM), without a hit: at the highest dose activity, negative = less viability, usual class: cytotoxic; HT-1080-NT fibrosarcoma viability, CellTiter-Glo ATP luminescence, 48 h;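 also: NT is the 2HG producing partner of a matched IDH1 knockdown line; potency is read from the fitted curve at half-maximal effect; 0% = DMSO-treated cells and -100% = media-only wells without cells; nearly all actives have a fitted effect of over 55% in size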
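HT-1080-NT fibrosarcoma cells (2HG-overproducing), 750 cells/well in RPMI with 5% FBS, dosed after 2 h and incubated 48 h at 37C. CellTiter-Glo luminescence normalized to DMSO and no-cell wells; concentration-response curves fitted and classed.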
Active calls of the source: *. An excerpt weighted towards active compounds, which were near 19% of everything screened. Unless noted, calls follow the shape of the dose curve; as a rule, active = well fitted curve in the direction sought with a large enough effect; inconclusive = small, poorly fitted or top-dose-only effect, or another doubt; inactive = no such curve, though single readings can be large; an effect the other way counts as inactive or inconclusive. Unless noted, % is scaled to controls: 0 for no effect and ±100 for the full control effect.

How did COC(=O)C(Cc1ccc(O)cc1)NC(=O)CCc1nc2ccccc2s1 (stereo unspecified) do in these assays?
ELG1 DNA repair: inconclusive; DT40 TDP1 no CPT: -8.9%; IL1B secr inh: 13.7; HT1080 IDH1KD tx: -3.6%; TDP1 cell CPT: 9.4%; HT1080NT lethal: 0.5%

What do the screens show for `COc1cc(NC(=O)Cn2c([N+](=O)[O-])cnc2C)c(OC)cc1Cl`?
ELG1 DNA repair: -13.3%; DT40 TDP1 no CPT: 1.3%; IL1B secr inh: 3.8; HT1080 IDH1KD tx: 10.1%; TDP1 cell CPT: 18.3%; HT1080NT lethal: 4.0%

How did Cc1ccc(OCC(O)Cn2nc(C)cc2C)cc1 (stereo unspecified) do in these assays?
ELG1 DNA repair: -4.1%; DT40 TDP1 no CPT: 31.6%; IL1B secr inh: inconclusive; HT1080 IDH1KD tx: 12.3%; TDP1 cell CPT: -1.5%; HT1080NT lethal: 17.2%

How did CC(NCC(=O)Nc1cc(S(=O)(=O)N2CCCCCC2)ccc1Cl)c1ccccc1 (stereo unspecified) do in these assays?
ELG1 DNA repair: inconclusive; DT40 TDP1 no CPT: 13µM*; IL1B secr inh: -9.6; HT1080 IDH1KD tx: -24.0%; TDP1 cell CPT: 18.4µM*; HT1080NT lethal: inconclusive

Results for COc1cc(OC)c(NC(=O)C2CCCN(c3ncnc4c3nc3n4CCCCC3)C2)cc1Cl (stereo unspecified) ?
DT40 TDP1 no CPT: 14.6µM*; TDP1 cell CPT: inconclusive

Results for Cc1ccc(S(=O)(=O)N2CCCCC2)cc1NC(=O)CSc1ccc2c(c1)OCCO2 ?
ELG1 DNA repair: -26.4%; DT40 TDP1 no CPT: inconclusive; IL1B secr inh: -8.0; HT1080 IDH1KD tx: -9.0%; TDP1 cell CPT: 23.1µM*; HT1080NT lethal: -3.0%

What do the screens show for `COc1cccc(NC(=O)CSc2nc3ccccc3c(=O)n2CCCC(=O)NCC2CCCO2)c1` (stereo unspecified)?
ELG1 DNA repair: inconclusive; DT40 TDP1 no CPT: -4.2%; IL1B secr inh: -3.0; HT1080 IDH1KD tx: -24.1%; TDP1 cell CPT: -25.0%; HT1080NT lethal: -12.1%

Results for NCCCN(Cc1ccc(Cl)c(Cl)c1)c1ccc(Br)cn1 ?
DT40 TDP1 no CPT: 5.01µM*; HT1080 IDH1KD tx: 11.2µM*; TDP1 cell CPT: 3.55µM*; HT1080NT lethal: inconclusive

How did COc1ccc(CNC(=O)C[C@@H]2C[C@H]3c4cc(NC(=O)NC5CCCC5)ccc4O[C@H]3[C@H](CO)O2)cc1 do in these assays?
DT40 TDP1 no CPT: 13µM*; IL1B secr inh: 69.6; HT1080 IDH1KD tx: -1.8%; TDP1 cell CPT: inconclusive; HT1080NT lethal: -7.9%

What do the screens show for `CCN(CC(=O)Nc1c(F)cccc1F)C(=O)c1ccc(OC)c(S(=O)(=O)NC2CCCC2)c1`?
DT40 TDP1 no CPT: -6.6%; IL1B secr inh: -26.6; HT1080 IDH1KD tx: -1.4%; TDP1 cell CPT: 4.1%; HT1080NT lethal: 4.1%

How did Nc1ccc2[nH]ncc2c1 do in these assays?
ELG1 DNA repair: inconclusive; DT40 TDP1 no CPT: 20.6µM*; IL1B secr inh: 8.6; HT1080 IDH1KD tx: 0.3%; TDP1 cell CPT: 18.4µM*; HT1080NT lethal: 24.5%

Results for Cc1cc(C)cc(NC(=O)c2cc(S(=O)(=O)N3CCc4ccccc43)cn2C)c1 ?
DT40 TDP1 no CPT: -20.4%; TDP1 cell CPT: -10.1%

What do the screens show for `COc1ccccc1N1CCN(c2nc(C)cc(C)c2C#N)CC1`?
ELG1 DNA repair: -6.1%; DT40 TDP1 no CPT: -24.8%; IL1B secr inh: 4.3; HT1080 IDH1KD tx: -7.8%; TDP1 cell CPT: -12.9%; HT1080NT lethal: 0.8%

How did Cc1cc(C)n(-c2nnc(SCC(=O)NC3CCCC3)c3ccccc23)n1 do in these assays?
ELG1 DNA repair: 16.4µM*; DT40 TDP1 no CPT: -28.1%; IL1B secr inh: 15.4; HT1080 IDH1KD tx: -15.5%; TDP1 cell CPT: -27.9%; HT1080NT lethal: -22.6%

Results for CCOc1cc(NS(=O)(=O)c2ccc(OC)cc2)c(OCC)cc1NC(=O)c1ccco1 ?
ELG1 DNA repair: inconclusive; DT40 TDP1 no CPT: 23.1µM*; IL1B secr inh: -8.2; HT1080 IDH1KD tx: inconclusive; TDP1 cell CPT: 20.6µM*; HT1080NT lethal: inconclusive

How did CCCCc1c(-c2ccccc2OC)ncn1CCc1cccc(OC)c1 do in these assays?
DT40 TDP1 no CPT: 18.4µM*; IL1B secr inh: -69.1*; HT1080 IDH1KD tx: 16.4µM*; TDP1 cell CPT: 14.6µM*; HT1080NT lethal: 18.4µM*

What do the screens show for `NC(=O)C1CCN(Cc2nc3cc(Cl)ccc3c(=O)[nH]2)CC1`?
ELG1 DNA repair: -3.8%; DT40 TDP1 no CPT: -11.6%; IL1B secr inh: 22.9; HT1080 IDH1KD tx: 18.4µM*; TDP1 cell CPT: -10.5%; HT1080NT lethal: 20.6µM*

How did CC(=O)Nc1ccc(NC(=O)c2sc3nc4n(c(=O)c3c2C)CCCCC4)cc1 do in these assays?
ELG1 DNA repair: inconclusive; DT40 TDP1 no CPT: 10.3µM*; IL1B secr inh: -8.2; HT1080 IDH1KD tx: -15.0%; TDP1 cell CPT: 11.6µM*; HT1080NT lethal: -0.3%

How did Cc1cccc(C(=O)N/N=C/c2ccc(OCC(=O)N3CCCCC3)cc2)c1 do in these assays?
ELG1 DNA repair: -18.5%; DT40 TDP1 no CPT: 2.0%; IL1B secr inh: 10.3; HT1080 IDH1KD tx: -2.3%; TDP1 cell CPT: inconclusive; HT1080NT lethal: 1.5%

Results for O=C(CSc1nc2sccc2c(=O)[nH]1)N1CCN(c2ccccc2)CC1 ?
ELG1 DNA repair: 0.7%; DT40 TDP1 no CPT: inconclusive; IL1B secr inh: 15.8; HT1080 IDH1KD tx: -0.8%; TDP1 cell CPT: inconclusive; HT1080NT lethal: -6.6%

How did O=C(Nc1ccncc1)c1c(Cl)cccc1Cl do in these assays?
ELG1 DNA repair: inconclusive; DT40 TDP1 no CPT: inconclusive; IL1B secr inh: -60.8*; HT1080 IDH1KD tx: -3.0%; TDP1 cell CPT: 9.2µM*; HT1080NT lethal: inconclusive

Results for CS(=O)(=O)c1ccc(Cl)c(NC(=O)CN2CCCC2c2ccc3c(c2)OCCCO3)c1 (stereo unspecified) ?
ELG1 DNA repair: inconclusive; DT40 TDP1 no CPT: inconclusive; IL1B secr inh: 3.4; HT1080 IDH1KD tx: -9.3%; TDP1 cell CPT: inconclusive; HT1080NT lethal: -2.0%

How did CCN(CC)c1ccccc1/C=C/[n+]1ccc(CCCCI)c2ccccc21 do in these assays?
DT40 TDP1 no CPT: 0.562µM*; TDP1 cell CPT: 0.631µM*

Screening data as filed in PubChem BioAssay.
